Usually AC50 stands for the concentration giving half of the maximal activity seen.

In PubChem BioAssay (EPA / NIEHS) one finds outcome and AC50 data, which are given here for eleven compounds.

Assay [1] deals with Cellular tumor antigen p53 (Homo sapiens) (UniProt P04637). The assay can be described thus: TOX21_p53_BLA_p2_ratio: Tox21 HCT-116 p53 Agonism Beta-lactamase Assay, Ratio, Phase 2 (AID 2283592). In short, it runs like this: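 Cleaved-to-uncleaved substrate ratio (460 vs 530 nm) measured in HCT116 cells with an inducible beta-lactamase reporter linked to p53 activity. Compounds incubated 16 h at 37C before 2 h room-temperature CCF4-AM loading.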
Sequence of Cellular tumor antigen p53 (Homo sapiens) (P04637 whole entry, looked up): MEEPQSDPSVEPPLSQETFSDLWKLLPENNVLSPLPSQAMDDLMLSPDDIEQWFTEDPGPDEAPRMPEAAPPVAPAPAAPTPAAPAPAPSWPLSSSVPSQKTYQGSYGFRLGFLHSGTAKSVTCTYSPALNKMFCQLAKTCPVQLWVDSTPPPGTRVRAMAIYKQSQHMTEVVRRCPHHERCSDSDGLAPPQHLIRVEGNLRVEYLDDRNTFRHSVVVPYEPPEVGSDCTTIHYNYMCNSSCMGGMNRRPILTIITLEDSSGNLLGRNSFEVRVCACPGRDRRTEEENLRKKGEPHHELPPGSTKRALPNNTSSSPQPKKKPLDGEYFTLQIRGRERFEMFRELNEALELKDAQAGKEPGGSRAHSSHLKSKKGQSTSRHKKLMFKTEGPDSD

Assay [2] can be described thus: TOX21_p53_BLA_p3_viability: Viability Assessment in the Tox21 HCT-116 p53 Agonism Beta-lactamase Assay, Phase 3 (AID 2283593).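 Also: cells exposed to compound for 16 h before reading.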 In short, it runs like this:
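Cellular ATP was quantified by CellTiter-Glo luminescence, read after 30 min at room temperature. Beforehand, HCT116 cells (4000/well) received compound 5 h post-seeding, 217-fold diluted from DMSO, then incubated 16 h at 37C.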

The target in assay [3] is Cellular tumor antigen p53 (Homo sapiens) (UniProt P04637). The assay can be described thus: TOX21_p53_BLA_p3_ratio: Tox21 HCT-116 p53 Agonism Beta-lactamase Assay, Ratio, Phase 3 (AID 2283596). A digest of the protocol:
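Cells were seeded at 4000/well, rested 5 h at 37C, then dosed with DMSO compound solutions (217-fold dilution) for 16 h. CCF4-AM substrate was loaded for 2 h at room temperature, and the 460/530 nm emission ratio was fitted for gain of signal versus DMSO.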

For assay [4] the target is unchanged. The assay can be described thus: TOX21_p53_BLA_p5_ratio: Tox21 HCT-116 p53 Agonism Beta-lactamase Assay, Ratio, Phase 5 (AID 2283599). A digest of the protocol: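 Beta-lactamase reporter ratio (blue 460 nm over green 530 nm, 405 nm excitation) after 2 h CCF4-AM loading, in HCT-116 cells exposed 16 h at 37 C to compounds pinned at 217-fold dilution. Increases relative to DMSO baseline scored.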

The nature of assay [5]: TOX21_p53_BLA_p5_viability: Viability Assessment in the Tox21 HCT-116 p53 Agonism Beta-lactamase Assay, Phase 5 (AID 2283600). A digest of the protocol: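 Viability is taken from cellular ATP content, measured by luciferase luminescence in the same wells after the beta-lactamase ratio read. Cells are seeded at 4000 per well and exposed to DMSO-dissolved compounds, diluted 217-fold, for 16 h.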

Assay [6] has as its target Cellular tumor antigen p53 (Homo sapiens) (UniProt P04637). As to the kind of experiment: TOX21_p53_BLA_p4_ratio: Tox21 HCT-116 p53 Agonism Beta-lactamase Assay, Ratio, Phase 4 (AID 2283601). In short, it runs like this:
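Signal is the blue/green (460nm/530nm) ratio of cleaved versus uncleaved CCF4-AM substrate, read after 2 h substrate loading. Cells were HCT116 carrying the p53-responsive beta-lactamase reporter, dosed 16 h at 37C, 5% CO2; CellTiter-Glo measured in parallel.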

Records with an inconclusive call do not appear. The source made the active and inactive calls. The calls were made as follows: active = hit-call score of the fitted dose curve at least 0.9, where 1 is the maximum; inconclusive = response in the unintended direction; inactive = score below 0.9.

As to `CC1CN(c2ccccc2)NC1=O` (centres undefined), the result in assay [1], in assay [2], in assay [3], in assay [4], in assay [5] and in assay [6] was inactive.

Regarding `CCCCC(C)(O)C/C=C/[C@H]1[C@H](O)CC(=O)[C@@H]1CCCCCCC(=O)OC` (some centres undefined), the outcome in assay [1], in assay [2], in assay [3], in assay [4] and in assay [6] was inactive.

In the case of `CCC(c1ccccc1)c1noc(CCN(CC)CC)n1` (centres undefined), the result in assay [1], in assay [2], in assay [3], in assay [4] and in assay [6] was inactive.

As for `Nc1ncnc2c1ncn2[C@@H]1O[C@H](CO)[C@@H](O)[C@H]1O`, the result in assay [1], in assay [2], in assay [3], in assay [4], in assay [5] and in assay [6] was inactive.

Take `CCCCCCCCCCCCCCCCCCO`: the result in assay [1], in assay [2], in assay [3], in assay [4] and in assay [6] was inactive.

As for `CCn1cc(C(=O)O)c(=O)c2cc(F)c(N3CCNCC3)nc21`, the result in assay [1], in assay [2], in assay [3], in assay [4] and in assay [6] was inactive.

Turning to `O=C1OC(O)C(C(Cl)Cl)=C1Cl` (centres undefined), the concentration at half-maximal activity (AC50) in assay [1] is 13.2 µM (active); in assay [2], 14.6 µM (active); in assay [3], 13.3 µM (active); in assay [4], 25.6 µM (active). In addition, the compound was called inactive in assay [5] and in assay [6].

Turning to `Cc1cc(O)c2c(c1)C(=O)c1cccc(O)c1C2=O`, the outcome in assay [1], in assay [2], in assay [3], in assay [4], in assay [5] and in assay [6] was inactive.

In the case of `CC(C)NCC(O)COc1cccc2[nH]ccc12` (centres undefined), the result in assay [1], in assay [2], in assay [3], in assay [4] and in assay [6] was inactive.

Take `CC1=C(/C=C/C(C)=C/C=C/C(C)=C/C(=O)Oc2c(C)c(C)c3c(c2C)CC[C@@](C)(CCC[C@H](C)CCC[C@H](C)CCCC(C)C)O3)C(C)(C)CCC1`: the result in assay [1], in assay [3], in assay [4] and in assay [6] was inactive. Further, the AC50 in assay [2] is 42.8 µM (active).

On to `N=c1nc(N2CCCCC2)cc(N)n1O`, for which the outcome in assay [1], in assay [2], in assay [3], in assay [4] and in assay [6] was inactive.
